In the library only some 4.6% were active in any assay of this set; here they are far more common.
SKKanGAS inh: inhibitors of SKKanGAS S. pyogenes growth in kanamycin (SK-promoter or general growth effect) | inhibition, % at 7.5 µM | 300,000 compounds, 1.3% hits | BacTiter-Glo, 6 h | AID 1662;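 active = mean replicate score, as percent of positive control median, at least 50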;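 also: strain carries kanamycin resistance gene driven by streptokinase promoter and grows in 40 µg/ml kanamycin; loss of luminescence reflects streptokinase promoter inhibition or plain growth inhibition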
tim10-1 inh: growth inhibitors of tim10-1 mutant yeast | 330,000 compounds, 2.2% hits | S. cerevisiae tim10-1 ts strain growth, BacTiter-Glo, 24 h | AID 463190 | inhibition, % at 20 µM;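 active = inhibition of at least 40%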;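 also: mutant grown at 25 °C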
NALP3 yeast inh: blocks the NALP3 inflammasome reconstituted in yeast; Yeast reconstituted NLRP3/ASC/caspase-1, beta-gal luminescence, 24 h; inhibition, % at 10 µM; 330,000 compounds, 0.39% hits;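 active = inhibition of 50% or more; inactive = inhibition below 50%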
PfHsp90 set2: growth inhibition of yeast expressing Plasmodium Hsp90. 310,000 compounds, 0.32% hits. S. cerevisiae expressing PfHsp90, BacTiter-Glo ATP, 48 h; yeast lacking PDR1 and PDR3 efflux regulators. inhibition, % at 9.4 µM;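 active = every replicate shows inhibition above about 80%, whatever the replicate mean, limit read from the data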
tim23-1 inh: tim23-1 yeast growth inhibition; S. cerevisiae tim23-1 growth, BacTiter-Glo luminescence, 24 h; inhibition, % at 20 µM; 330,000 compounds, 1.3% hits;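 active = growth inhibition of the mutant yeast at or above 50%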;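 also: temperature-sensitive mutant grown at 25 °C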
TIM10 inh: growth inhibitors of TIM10 yeast strain | S. cerevisiae TIM10 strain growth, BacTiter-Glo luminescence, 24 h | inhibition, % at 10 µM | 330,000 compounds, 1.4% hits | AID 463195;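 active = inhibition of 40% or more at the single tested concentration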;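 also: wild-type TIM10 isogenic control strain grown at permissive 25 °C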
tim23-1 conf: tim23-1 yeast growth inhibition, confirmed. inhibition, % at 20 µM. 4,400 compounds, 83% hits. S. cerevisiae tim23-1 growth, BacTiter-Glo luminescence, 24 h. shares compounds with tim23-1 inh. AID 463218;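 active = inhibition above about 39% in either of two replicate wells at 20 µM, limit read from the data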;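 also: temperature-sensitive tim23-1 mutant grown at 25 °C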
Of the large screens only hits and unclear results are named; the others gave an inactive call (follow-up assays come after a bar, where shown).

Nc1nc2c(s1)CCc1c-2cnn1-c1ccccc1	tim23-1 inh 62 | tim23-1 conf 61
CC(=O)n1cc(N(C(=O)CCl)c2ccc(C)cc2)c2ccccc21	tim23-1 inh 69 | tim23-1 conf inactive
Cc1cccc(S(=O)(=O)Nc2nc3ccccc3nc2OC(C)C)c1	tim23-1 inh 53 | tim23-1 conf 49
CC(=O)N1CCN(c2ccc(NC(=O)c3ccc([N+](=O)[O-])o3)cc2Cl)CC1	tim23-1 inh 51 | tim23-1 conf 76
COCCNc1c2c(nc3c(-c4ccccc4)c(C)nn13)CCCC2	tim23-1 inh 50 | tim23-1 conf inactive
COc1ccc(S(=O)(=O)N2CCc3ccccc3C2)cc1	tim23-1 inh 53 | tim23-1 conf 45
CSc1nc2ccc(NS(=O)(=O)c3ccc(Br)s3)cc2s1	tim23-1 inh 61 | tim23-1 conf 62
C=CCNC(=S)N/N=C(\C)c1ccccn1	SKKanGAS inh 81.1, tim23-1 inh 60.9 | tim23-1 conf 50.8
CCSc1ccc([C@@H]2[C@H]3C(=O)N(CC)C(=O)[C@H]3[C@]3(C(=O)OC)CCCCN23)cc1	tim23-1 inh 81 | tim23-1 conf 45
C/C(=N\Nc1cc(N2CCCCC2)nc(C)n1)c1ccc(Br)cc1	SKKanGAS inh 81.7, tim23-1 inh 56.7 | tim23-1 conf 48.5
O=C(CCc1ccccc1)Oc1ccccc1[N+](=O)[O-]	tim23-1 inh 57.2 (no result: PfHsp90 set2) | tim23-1 conf 67.2
Cc1ccc(NC(=O)c2cc3c(CO)cnc(C)c3oc2=Nc2cccc(C(N)=O)c2)cc1	none
Cc1c(C)c2ccc(OCC(=O)N3CCOCC3)c(C)c2oc1=O	none (no result: PfHsp90 set2)
C/C(=N/NC(=O)c1ccoc1C)c1cccc(NC(=O)C2CC2)c1	none
Cc1nc2ccccc2c2oc(C(=O)NCCCN3CC(C)CC(C)C3)cc12 (stereo not given)	none
O=C(CSc1nnc(CNC(=O)c2cccc(C(F)(F)F)c2)o1)NC1CCCCC1	SKKanGAS inh inconclusive
Cc1nnc(NC(=O)Cn2nc(C)c3ccccc3c2=O)s1	none
CN(C)c1ccc(/C=N/n2c(C3CCCCC3)n[nH]c2=S)cc1	tim23-1 inh 50.3 | tim23-1 conf inactive
O=c1c(Cc2ccccc2)c(O)ccn1Cc1ccc2c(c1)OCO2	none
O=C(Oc1ccc(N(C(=O)c2ccncc2)S(=O)(=O)c2ccc(Cl)cc2)cc1)c1ccncc1	PfHsp90 set2 inconclusive
CCc1c(C)nc2cc(-c3ccc(OC)c(OC)c3)nn2c1NCC1CC1	tim23-1 inh 68.5 | tim23-1 conf 45.9
COc1ccc2nc(NC(=O)C3CC(=O)N(c4ccc5c(c4)OCCO5)C3)sc2c1 (stereo not given)	none (no result: SKKanGAS inh)
Cc1ccc(-c2nn(-c3ccccc3)cc2/C=N/O)cc1	SKKanGAS inh 58, tim23-1 inh 59 (no result: PfHsp90 set2) | tim23-1 conf 38
Cc1ccc(S(=O)(=O)N(C)C)cc1NC(=O)C(C)OC(=O)C1CCCCC1 (stereo not given)	none (no result: SKKanGAS inh, PfHsp90 set2)
CC1CC(C)CN(C(=O)c2ccc3c(c2NCCO)C(=O)c2ccccc2C3=O)C1 (stereo not given)	tim23-1 inh 50.9 | tim23-1 conf 52.8
COc1cccc2c1C(=O)C=C(C)C2=O	tim23-1 inh 50.0 | tim23-1 conf 46.8
Cc1cnc(NC(=O)c2cc3c(s2)CCCC3)s1	tim23-1 inh 55 | tim23-1 conf 47
CCOc1cccc(CNCc2ccc(C(=O)O)cc2)c1	tim23-1 inh 89 | tim23-1 conf inactive
O=C(Nc1ccc2ccccc2c1)c1cccnc1	none
Cc1nn(CCOc2cccc(Br)c2)c(C)c1[N+](=O)[O-]	none
C=CCNC(=O)c1cc2sccc2n1C	none
Cc1c(NC(=O)c2cccs2)cccc1NC(=O)c1cccs1	none
O=C(Cn1cncn1)N/N=C/c1cc([N+](=O)[O-])ccc1O	none
Cc1c(C(=O)NCc2ccoc2)oc2ccc3c(c12)C(=O)CC(C)(C)O3	tim23-1 inh 51.8 | tim23-1 conf 52.8
CSc1ccc(C2NN=C(c3ccccc3)S2)cc1 (stereo not given)	none
CCCCCCCCCCCCCCCC(O)C(N)CO (stereo not given)	SKKanGAS inh 74.7, tim23-1 inh 52.1 | tim23-1 conf 43.8
CC1CCCCN1CC(=O)c1c(N)n(Cc2ccccc2)c(=O)n(C)c1=O (stereo not given)	none (no result: SKKanGAS inh)
C/C(=N/NC(=O)Cc1ccccc1)c1ccc(C)s1	none
O=C(NNc1c2ccccc2nc2ccccc12)c1cccc(O)c1	none
NNC(=O)c1oc2nc(-c3ccccc3)cc(-c3ccccc3)c2c1N	tim23-1 inh 59 | tim23-1 conf inactive
Cc1ccc(C(=O)Nc2nc(COc3ccccc3)cs2)s1	tim23-1 inh 51.7 | tim23-1 conf inactive
Cc1ccc(Sc2ccc(N)cc2C#N)cc1	tim23-1 inh 58 (no result: PfHsp90 set2) | tim23-1 conf inactive
CCOC(=O)N1CCN(C(=O)c2c(N)no[n+]2[O-])CC1	none (no result: PfHsp90 set2)
OC(COc1ccc(Cl)c2ccccc12)CN1CCN(c2ccccn2)CC1 (stereo not given)	tim23-1 inh 63.0 | tim23-1 conf inactive
Cc1ccnc(NC(=O)c2cc(F)c(F)cc2Cl)n1	tim23-1 inh 62 | tim23-1 conf 47
CN(C)Cc1c[nH]c2nc[nH]c(=O)c12	none (no result: SKKanGAS inh, tim10-1 inh, NALP3 yeast inh, tim23-1 inh, TIM10 inh)
CC(C)c1nn2c(=O)cc(COc3cccc(NC(=O)c4ccco4)c3)nc2s1	none
CC(=O)NC1=NC(=O)/C(=C/c2cn(C(C)=O)nc2-c2ccccc2)S1	none
Cc1ccc(S(=O)(=O)N(C)CC(=O)N2CCCCCCC2)cc1	none (no result: PfHsp90 set2)
CC1CC(C)CN(c2ccc(C(=O)NCc3ccc4c(c3)OCO4)cc2[N+](=O)[O-])C1 (stereo not given)	none
c1ccc(CNc2nc(-c3ccccc3)nc3ccccc23)cc1	tim23-1 inh 56 | tim23-1 conf inactive
O=C(Nc1cc(Cl)ccn1)C1(c2ccccc2)CC1(Cl)Cl (stereo not given)	tim23-1 inh 55 | tim23-1 conf 65
Nc1cccc2[nH]c(=O)c3ccccc3c12	none (no result: SKKanGAS inh, tim10-1 inh, NALP3 yeast inh, tim23-1 inh, TIM10 inh)
CC(C)Oc1cc(O)c2c(=O)c(-c3ccc(O)cc3)coc2c1	tim23-1 inh 56.9 | tim23-1 conf 61.3
S=C1NC2=C(CCC/C2=C\c2ccc(Cl)cc2)C(c2ccc(Cl)cc2)N1 (stereo not given)	none
O=C(NC(=S)Nc1cccc(Cl)c1N1CCCCC1)c1ccco1	tim23-1 inh 51 | tim23-1 conf inactive
O=C(O)c1ccc(-c2nc(-c3ccccc3)cs2)cc1	none
CC(C(Sc1ccccc1N)c1ccccc1)[N+](=O)[O-] (stereo not given)	tim23-1 inh 58.4 | tim23-1 conf 57.3
COc1ccc(C(=O)NNC(=S)NC(=O)c2cccnc2)cc1	none
O=C(COC(=O)c1cnccn1)c1ccc(C2CCCCC2)cc1	none
O=c1cc(CO)oc(CN2CCN(CCO)CC2)c1O	tim23-1 inh 95 | tim23-1 conf inactive
Cc1oc(-c2ccccc2Cl)nc1CS(=O)(=O)CC(=O)NCCN1CCOCC1	none
COc1ccc(S(=O)(=O)Nc2ccc(-n3cccc3)cc2)cc1	tim23-1 inh 55.2 | tim23-1 conf 49.7

Assay outcomes as filed in PubChem.
